From PubChem BioAssay
Hits are enriched below; roughly 21% of the tested compounds scored in any of these assays.
DT40 TDP1 CPT = DT40-hTDP1 cell growth loss with CPT | chicken DT40 Tdp1-/-;hTDP1 cells + 20 nM CPT, ATP luminescence, 48 h | Potency, µM (series often up to 46.2 µM), without a hit: at the top dose activity change, negative = growth inhibition, most hits filed as inhibitors | 420,000 tested, 12% active | AID 686979; note: potency is the fitted concentration of half-maximal effect; nearly all actives have a fitted effect of over 55% in size
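Cell growth measured by CellTiter-Glo luminescence after a minimum 48 h, 37 C compound exposure with 20 nM CPT in Tdp1-knockout DT40 cells stably expressing hTDP1, seeded 400/well; qHTS titration format.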
RORgamma inh = blocks mouse ROR gamma transcriptional activity | Drosophila S2 Gal4-RORgamma UAS-luciferase reporter, 20 h | Potency, µM (doses to about 53.6 µM), for inactives: at the top dose activity change, negative = inhibition, most hits filed as inhibitors | 310,000 tested, 5.4% active; note: potency is the fitted concentration of half-maximal effect; nearly all actives have a fitted effect of over 60% in size
Target sequence (P51450 whole entry, looked up, the tested form may be a part): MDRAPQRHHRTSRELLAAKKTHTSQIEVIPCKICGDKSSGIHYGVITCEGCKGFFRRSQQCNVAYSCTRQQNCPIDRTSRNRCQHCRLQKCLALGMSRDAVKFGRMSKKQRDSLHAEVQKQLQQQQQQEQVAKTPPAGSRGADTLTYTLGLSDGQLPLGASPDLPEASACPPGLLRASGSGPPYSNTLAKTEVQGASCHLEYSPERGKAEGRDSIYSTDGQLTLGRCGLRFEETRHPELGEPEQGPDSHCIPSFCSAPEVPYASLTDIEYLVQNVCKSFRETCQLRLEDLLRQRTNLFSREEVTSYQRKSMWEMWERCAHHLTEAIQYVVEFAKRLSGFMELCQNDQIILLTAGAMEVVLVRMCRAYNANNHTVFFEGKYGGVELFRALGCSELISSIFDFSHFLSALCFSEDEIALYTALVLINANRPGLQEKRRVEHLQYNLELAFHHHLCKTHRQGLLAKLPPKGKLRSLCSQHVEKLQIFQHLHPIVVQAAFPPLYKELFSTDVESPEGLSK
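Luminescence from a UAS-regulated Photinus luciferase reporter in stably transfected Drosophila Schneider cells is measured; decreased signal marks ROR gamma inhibition. Fusion expression is induced by 700 uM copper sulfate for 20 hr.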
TDP1 cell noCPT = qHTS for Inhibitors of human tyrosyl-DNA phosphodiesterase 1 (TDP1): qHTS in cells in absence of CPT; DT40 Tdp1-/- hTDP1 cells, no CPT, ATP luminescence, 48 h; Potency, µM (titrated, usually from 46.2 µM), for inactives: at the top dose activity change, negative = growth inhibition, actives largely listed as inhibitors; 420,000 tested, 15% active; note: potency is the fitted concentration of half-maximal effect; nearly all actives have a fitted effect of over 55% in size
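Readout: luminescence from CellTiter-Glo after 30 min in the dark at RT. Cells: DT40 Tdp1-/- with stable hTDP1, 400/well. Exposure: compounds alone, ≥48 hr, 37 °C.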
Gal4-VP16 FLuc = inhibits Gal4-VP16 luciferase reporter, ROR gamma counter-screen. Drosophila S2 Gal4-VP16 UAS-luciferase, luminescence, 20 h. Potency, µM (titrated, usually from 53.6 µM), for the others: at the highest dose activity, negative = inhibition, usual class: inhibitors. 310,000 tested, 3.5% active;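 note: Gal4-VP16 expression switched on by copper sulfate through the metallothionein promoter; potency is the fitted concentration of half-maximal effect; nearly all actives have a fitted effect of over 50% in size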
ELG1 DNA repair = inhibitors of ELG1-dependent DNA repair in HEK293T cells; HEK293T ELG1-luciferase reporter, luminescence, 16 h; DNA damage induced by 5-fluorouridine; Potency, µM (highest dose often 46.1 µM), without a hit: at the top dose activity change, negative = inhibition, most hits filed as inhibitors; 330,000 tested, 2.3% active; note: potency is the fitted concentration of half-maximal effect; nearly all actives have a fitted effect of over 55% in size
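Overnight (16 hr) co-exposure of 2,000 cells/well to 5-fluorouridine and compound at 37 °C preceded detection. Luciferase was quantified via ONE-Glo luminescence; loss of signal denotes inhibition.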
IL1B secr inh = inflammasome signaling inhibition, IL-1 beta readout | activity change, % at 57.5 µM | 360,000 tested, 4.7% active | AID 743279 | THP-1 LPS/ATP IL-1B secretion, AlphaLISA, 16 h; hits give low values; in the data active = activity change below about -50%; inconclusive = mostly about -30% to -49%
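THP-1 cells pretreated 1 hr with compounds (up to 57.5 uM final), then stimulated with LPS (250 ng/mL final) plus ATP (1.25 mM final); secreted IL-1B measured by AlphaLISA after 16 hr, decreased signal indicating inhibition.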
* marks the source's active call; other numbers are inactive results; u = inconclusive; x = no result given; ! = repeats disagree; [ ] = remark or other dose. Unless noted, calls come from the whole dose curve; as a rule, active = well fitted curve in the direction sought with a large enough effect; inconclusive = small, poorly fitted or top-dose-only effect, or another doubt; inactive = no such curve, though single readings can be large; an effect the other way counts as inactive or inconclusive. % is set by controls: 0 for no effect and ±100 for the full control effect.

SMILES | DT40 TDP1 CPT | RORgamma inh | TDP1 cell noCPT | Gal4-VP16 FLuc | ELG1 DNA repair | IL1B secr inh
COC(=O)C1=C(c2ccc(C(C)=O)cc2)C[C@@H]2CC[C@H]1N2C(=O)N1CCC(C)CC1 | 18.4µM* | x | 20.6µM* | x | 18.9% | -0.6
C=C1[C@@H](O)C2C=CC[C@H](C)C(=O)[C@@](C)(O)C=C[C@@H](OC(C)=O)[C@@]23C(=O)N[C@H](Cc2ccccc2)[C@@H]3[C@@H]1C (stereo partly specified) | 0.266µM* | u | 0.237µM* | 9.7% | x | x
COC(=O)C12C/C=C\Cc3ccccc3[C@@H]1CNC2=O (stereo partly specified) | x | -16.7% | x | -3.0% | x | x
CC12Cc3cn[nH]c3C=C1CCC1C2CCC2(C)C1CCC2(C)O (stereo unspecified) | u | x | u | x | x | -90.8*
CCCCC/C=C\C/C=C\C/C=C\C/C=C\CCCC(=O)O | 29.9µM*! | u | 23.7µM*! | u | 8.1% | x
CCn1cc(CN2CCCC(C(=O)c3cccc(OC)c3)C2)c(C)n1 (stereo unspecified) | -21.4% | -0.6% | -27.0% | 2.0% | u | 34.7
O=C1CN=C(c2cccs2)c2c(sc3c2CCCC3)N1 | 16.4µM* | -22.7% | u | -4.5% | -16.5% | 29.2
CCOc1ccc(/C=C/C(=O)C(C(N)=O)=C2SCCS2)cc1 | u | 13.0% | u | -14.3% | u | -4.5
O=C(Cn1ncc2ccsc2c1=O)N1CCC2(CC1)OCCO2 | -25.2% | 24.1% | -14.5% | 15.4% | u | -8.5
COc1ccc(CCNC(=O)c2cnc3sc(N4CCCCCC4)nn3c2=O)cc1 | 20.6µM* | x | 9.2µM* | x | x | x
O=C1NC(=O)C2(C(=O)N1)C(c1ccc(F)cc1)NC(=S)NC2c1ccc(F)cc1 (stereo unspecified) | -16.3% | 0.4% | 4.1% | 4.2% | -0.6% | 28.3
COc1ccc2nc(NC(=O)CCc3nc(C4=CCN(C)CC4)no3)sc2c1 | -24.0% | u | -26.4% | -17.5% | 3.1% | -21.5
CC[C@H]1CN(C)C[C@@]2(C(=O)OC)Cc3c([nH]c4ccccc34)C(=O)C[C@@H]12 | 12.9% | x | 12.8% | x | x | 5.0
Cc1cc(C)c(Cn2c3ccccc3c3cnn(CC(=O)NCc4ccc(Cl)cc4)c(=O)c32)c(C)c1 | u | x | 23.1µM* | x | x | x
Cc1oc(-c2ccccc2)nc1CN1C(=O)C(C)N=C(c2ccccc2F)c2cc(Cl)ccc21 (stereo unspecified) | u | 12.6µM* | u | -10.8% | 12.8% | -13.4
CC1CN1P1(=O)OCC(C)([N+](=O)[O-])CO1 (stereo unspecified) | u | x | u | x | x | 20.2
C=C(C)[C@]12C[C@@H](C)[C@@]34O[C@](Cc5ccccc5)(O[C@@H]1[C@@H]3C=C(COC(=O)Cc1ccc(O)c(OC)c1)C[C@]1(O)C(=O)C(C)=C[C@@H]41)O2 | x | 4.1% | x | u | x | x
CCCCn1c(O)c(C(CC)=NC(C)c2ccccc2)c(=O)[nH]c1=O (stereo unspecified) | u | 29.9% | 25.9µM* | -3.9% | u | 41.4
O=c1[nH]c(=O)n(Cc2ccco2)c(O)c1C=NCCN1CCNCC1 | -0.1% | 16.4% | 3.4% | -5.8% | -13.1% | 33.9
O=Nc1c(-c2ccccc2)n(O)[n+]([O-])c1-c1ccccc1 | u | x | 20.6µM* | x | x | -2.1
COC(=O)C1=C(c2ccc(F)cc2OCc2ccccc2)C[C@@H]2CC[C@H]1N2C(=O)NCCOc1ccc(OC)cc1 | u | x | 16.4µM* | x | u | u
CC(C)[N+](C)(CCC(C(N)=O)(c1ccccc1)c1ccccc1)C(C)C | 7.31µM*! | 4.7% | 9.2µM*! | -4.0% | x | 8.3
CCCCc1nc2ccccc2c(=O)n1-c1cccc(OC)c1 | 16.4µM* | x | 18.4µM* | x | x | x
CN(Cc1c[nH]c2ccccc12)C1CCCCC1 | 0.411µM* | u | 1.16µM* | 14.6% | u | -9.5
Cc1cccc(C(O)(C(=O)O)c2ccccc2)c1 (stereo unspecified) | -2.7% | x | -0.3% | x | x | 21.0
SMILES | DT40 TDP1 CPT | RORgamma inh | TDP1 cell noCPT | Gal4-VP16 FLuc | ELG1 DNA repair | IL1B secr inh
CCOC(=O)c1cccc(C2=C(CNC(=O)c3cccnc3)[C@H]3CC[C@@H](C2)N3Cc2ccccc2)c1 | u | x | 20.6µM* | x | x | u
O=C(Nc1ccc2nc(SCC(=O)N3CCCc4ccccc43)sc2c1)c1ccccc1F | 5.8µM* | x | 5.17µM* | x | x | x
C[C@@H]1CN([C@H](C)CO)C(=O)c2c(c3ccccc3n2C)-c2ccccc2CO[C@H]1CN(C)C(=O)c1cc(Cl)cc(Cl)c1 | -24.5% | x | u | x | x | 5.9
COCCCNP1(=O)OCC(C)([N+](=O)[O-])CO1 (stereo unspecified) | -15.4% | x | -13.0% | x | x | 0.0
CSC(=S)NCc1c[nH]c2ccccc12 | x | 1.1% | x | 0.5% | x | x
COC(=O)c1ccccc1NC(=O)c1cccn(Cc2cccc(Cl)c2)c1=O | u | x | 18.4µM* | x | x | x
CCCCn1c(O)c(C(CC)=NCc2cccnc2)c(=O)[nH]c1=O | -17.5% | 2.0% | -17.3% | -6.9% | -6.8% | 28.4
COc1ccc(-n2cnc3cc(C(=O)N4CCC5(CC4)OCCO5)ccc32)cc1 | 8.2µM* | -0.7% | 2.59µM* | -14.5% | 11.4% | 55.1
CCc1c(C(=O)OC)ncc2[nH]c3cc(OC)c(OC)cc3c12 | 8.2µM* | x | 6.51µM* | x | x | x
CCCCn1c(O)c(C(C)=NCc2cc(OC)cc(OC)c2)c(=O)[nH]c1=O | u | 6.6% | u | -10.9% | 23.1µM* | 0.0
CCC1(Cc2ccccc2)C(=O)NC(=S)N(C)C1=O (stereo unspecified) | 0.6% | x | -24.3% | x | x | 23.1
O=C1CN=C(c2ccccc2)c2cc(Cl)ccc2N1CC1CC1 | u | 25.6% | 23.7µM* | 1.8% | x | x
COc1nc2ccccc2nc1N1CCN(C)CC1 | 2.0% | -2.5% | 0.8% | -1.2% | 0.0% | -25.4
COc1ccc(C(=O)Oc2c(CN3CCOCC3)cc(Cl)c3cccnc23)cc1OC | 5.01µM* | x | 5.62µM* | x | x | -0.3
